Measured values: the supplement of paper PMC10477191
± gives the standard deviation of the averaged measurements.

System: Drosophila virilis antennal basiconic sensillum AB10
Assay: odor-evoked OSN spike response (post minus pre-stimulus); higher = stronger neuronal excitation
Conditions: odor dilution: 10^-4
Experimental: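 Single sensillum recordings from antennal basiconic sensilla of D. virilis. A 500 ms pulse of odorant (10^-4 in mineral oil or DMSO) was delivered; the response is the change in spike frequency between the 1 s pre- and post-stimulus windows (spikes/s).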

Row | SMILES | odor-evoked OSN spike response [spikes/s]
1 | CC(=O)C(C)O (stereo not drawn) [acetoin] | 143 ± 43
2 | CC(=O)OC/C=C(\C)CCC=C(C)C [geranyl acetate] | 134 ± 24
3 | CCOC(=O)CC(C)O (stereo not drawn) [Ethyl-3-hydroxybutyrate] | 99.4 ± 35
